Assay outcomes: PubChem BioAssay, National Center for Advancing Translational Sciences (NCATS)
Most compounds without a hit are left out; they make up all but 3% or so of the library.
IP6K1 inhibitor: blocks human inositol hexakisphosphate kinase 1; Q92551; IP6K1 kinase, ADP-Glo luminescence, 2 h; hits give low values; activity change, % (series mostly up to about 58 µM); 140,000 tested, 0.81% active; in the data active = activity change below about -25%; note: % is set by controls: 0 for no effect and ±100 for the full control effect
Target sequence (Q92551 whole entry, looked up): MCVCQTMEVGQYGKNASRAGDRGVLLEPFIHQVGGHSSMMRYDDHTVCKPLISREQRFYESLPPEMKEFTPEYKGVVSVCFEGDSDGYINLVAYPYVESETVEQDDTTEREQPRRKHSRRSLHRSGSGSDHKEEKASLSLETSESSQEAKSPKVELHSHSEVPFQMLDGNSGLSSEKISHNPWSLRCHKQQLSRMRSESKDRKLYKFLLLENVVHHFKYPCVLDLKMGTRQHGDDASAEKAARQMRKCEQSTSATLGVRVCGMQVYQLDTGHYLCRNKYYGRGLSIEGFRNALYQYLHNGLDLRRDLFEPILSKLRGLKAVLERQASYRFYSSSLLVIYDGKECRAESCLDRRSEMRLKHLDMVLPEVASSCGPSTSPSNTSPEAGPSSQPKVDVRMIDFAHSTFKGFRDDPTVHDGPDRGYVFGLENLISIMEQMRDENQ
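ADP-Glo luminescence measures ADP made by human IP6K1 during a 2 h RT reaction with ATP/IP6 (mix at 1.3 mM/130 uM); top library doses 57.5 and 19.1 uM final.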
HEK293 viab: cell viability loss counter-screen; HEK-293-SNCA-luc viability, GF-AFC fluorescence, 24 h; 150,000 tested, 0.12% active; Potency, µM (highest dose often 57.1 µM), for inactives: at the highest dose activity change, negative = cytotoxicity, actives largely listed as cytotoxic;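 note: potency is the fitted concentration of half-maximal effect; 0% = DMSO-treated cells and -100% = medium-only wells without cells; nearly all actives have a fitted effect of over 30% in size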
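HEK-293-SNCA-luc cells (1500/well) plated 24 h, then exposed 24 h to a dilution series; GF-AFC added 30 min at 37C, fluorescence 405/540 nm; normalised to medium-only and DMSO wells, Hill fit.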
SNCA expr inh: SNCA gene expression inhibition | 140,000 tested, 0.17% active | HEK-293 SNCA-luciferase knock-in, luminescence, 24 h | AID 1671194 | Potency, µM (doses to about 57.2 µM), inactives show at the highest dose activity change, negative = inhibition, actives largely listed as inhibitors;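 note: potency is the fitted concentration of half-maximal effect; plate controls were DMSO cells for no effect and cell-free wells for full effect; nearly all actives have a fitted effect of over 45% in size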
KDM5B inh: inhibitors of human KDM5B histone demethylase; 220,000 tested, 2.6% active; Potency, µM (top dose mostly 57.7 µM), actives largely listed as inhibitors; KDM5B demethylase, FDH-coupled NADH fluorescence (FDH is formaldehyde dehydrogenase); Q9UGL1; note: potency is the fitted concentration of half-maximal effect; 0% is about no effect; nearly all actives have a fitted effect of over 70% in size
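Compound dilutions met 200 nM (final) KDM5BΔAP for 10 min at room temperature before substrate addition. The substrate mix held 12.5 µM H3K4me3 with cofactors 25 µM α-ketoglutarate and 50 µM Fe²⁺. NADH signal gain over 30 min defined activity.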
* = called active by the depositor; i = inactive; ? = inconclusive; / = no result given; [ ] = dose if it differs, or a comment. Unless noted, calls come from the whole dose curve; as a rule, active = well fitted curve in the direction sought with a large enough effect; inconclusive = small, poorly fitted or top-dose-only effect, or another doubt; inactive = no such curve, though single readings can be large; an effect the other way counts as inactive or inconclusive.

SMILES | IP6K1 inhibitor | HEK293 viab | SNCA expr inh | KDM5B inh
COc1ccc(C(=O)N[C@@H]2CN(c3ncccn3)C[C@H]2CN(C)C)cc1OC | 14.5 | 7.6% | -26.7% | 28.2µM*
O=C1NC2(CCN(Cc3ccccc3)C2)COc2ccccc21 (stereo not given) | 4.6 | 9.1%[87.6 µM] | -5.4%[87.6 µM] | 39.8µM*
O=C(c1ccc2c(c1)OCO2)N1C[C@@H]2C[C@H](C1)c1ccc(-c3cccc(C(F)(F)F)c3)c(=O)n1C2 | 3.3 | 2.0% | -4.0% | 28.2µM*
O=C(Cc1cccs1)N1CCCn2cc(-c3ccccc3F)nc21 | 3.1 | -2.6% | -16.0% | ?
O=c1cc(N2CCOCC2)oc2c(-c3ccc(F)c(Cl)c3)nccc12 | -19.8 | 1.2%[87.6 µM] | ? | 20µM*
O=C(c1ccc2c(c1)OCO2)N1CCC2(CC(c3cccc(C(F)(F)F)c3)=NO2)C1 (stereo not given) | 8.0 | -20.5% | -14.2% | ?
CCCCc1ccc(C(=O)Oc2ccc(C(C)=O)cc2)cc1 | / | / | / | i
Cc1cccc2c1O[C@H]1[C@H](CO)CN([S+](=O)([O-])c3ccccc3)[C@@H]21 | 5.0 | / | / | /
COC(=O)[C@]12CCC(C)(C)C[C@@H]1[C@@H]1C(=O)C=C3[C@@]4(C)C=C(C#N)C(=O)C(C)(C)[C@@H]4CC[C@@]3(C)[C@]1(C)CC2 | / | 13.6µM* | 8.57µM* | /
COc1ccc(-c2ccc3c(c2)C(=O)N2CC[C@H](NS(=O)(=O)c4cccs4)[C@H]2C(=O)N3)cc1 | -7.3 | -16.4% | -12.9% | 22.4µM*
COc1ccc(C(C)NC(=O)c2cc3c(N4CCSCC4)nc(C)cn3n2)cc1OC (stereo not given) | 6.1 | 4.0% | ? | 6.31µM*
Cc1ccc(SCC(=O)NC(C)(C#N)C2CC2)c(C)c1 (stereo not given) | / | / | / | i
CCn1cc(C(=O)N[C@@H]2COCC[C@@H]2OCC2CC2)c(=O)c2ccc(C)nc21 | -8.8 | 3.6% | -2.0% | i
O=C(c1cccnc1N1CC2CC(C1)[C@H]1CCCC(=O)N1C2)N1CC=C(c2ccccc2)CC1 (stereo not given in full) | 4.7 | -4.7% | 15.1% | 31.6µM*
S=C(NCCC(c1ccccc1)c1ccccc1)Nc1ccc(Nc2ccccc2)cc1 | / | / | / | i
c1cc(N2CCCCC2)ccc1-c1n[nH]c(C2CCOC2)n1 (stereo not given) | 1.9 | -10.3% | -39.6% | 22.4µM*
COc1ccccc1-c1nc2cnccn2c1NCCC(=O)Nc1cc(F)ccc1F | 30.4 | ? | -0.8% | 28.2µM*
Cc1noc(-c2nc(-c3ccc4c(c3)OCO4)no2)n1 | -17.6 | 0.6% | 14.9% | ?
Cc1cn2nc(C(=O)NCc3ccccc3Cl)cc2c(N2CCSCC2)n1 | -12.2 | -7.9% | -15.0% | ?
O=S(=O)(c1cccnc1)N1CCCCC1CCN1CCOCC1 (stereo not given) | 0.0 | 3.3% | -26.3% | i
COc1cc(OC)c(-c2c(-c3ccccc3)ncn2CCF)cc1OC | 2.9 | -0.1% | -4.9% | 25.1µM*
O=C(NCCn1ccn2nc(-c3ccc(F)cc3)cc2c1=O)c1ccoc1 | 0.8 | -5.5% | 109.5% | ?
COc1cccc(CN2CCNc3cnc(OCc4cccnc4)cc3C2)c1 | -13.2 | -8.6%[87.6 µM] | -2.2%[87.6 µM] | 35.5µM*
CNC(=O)CN(Cc1cccs1)[C@@H]1C[C@@H]2CO[C@H](C(C)C)C[C@@H]2C1 | 26.6 | / | / | /
CC(C)CCNC(=O)CCC1CCCN(S(=O)(=O)c2cccc(F)c2)C1 (stereo not given) | 0.3 | 0.6% | -1.3% | /
SMILES | IP6K1 inhibitor | HEK293 viab | SNCA expr inh | KDM5B inh
COc1ccc(C2Cn3cnc(-c4nc(-c5ccc(OC)c(OC)c5)no4)c3CO2)cc1 (stereo not given) | 6.3 | -10.0% | 0.3% | i
Cc1noc(C)c1-c1cc2c(cc(C)n2CCN(C)C)c(-c2ccccc2O)n1 | -5.9 | ? | -9.0%[87.6 µM] | 31.6µM*
CC(C)c1ccc(CC(=O)N2CCCc3ncc(C(=O)Nc4cccc(Cl)c4)cc32)cc1 | 6.7 | ? | ? | 28.2µM*
Cc1ccc(-c2cc(N3CCC(CNC(=O)c4ccc5nc[nH]c5c4)CC3)n[nH]2)cc1 | 14.6 | 0.5% | 62.7% | i
Cc1noc(-c2cccs2)c1C(=O)NC(C)c1ccccc1 (stereo not given) | 4.4 | 4.7% | -26.8% | 25.1µM*
O=C(NCc1ccnc2[nH]ccc12)c1cccc(Cl)c1 | 2.8 | 0.1%[87.6 µM] | 17.2%[87.6 µM] | 35.5µM*
CNCCN1C(=O)CC[C@H]2CN(C(=O)c3ccnc(NC)c3)CC[C@H]21 | 5.4 | -2.4% | 21.2% | 25.1µM*
Cc1cnc(NC(=O)CCc2ccc(S(N)(=O)=O)cc2)s1 | / | / | / | i
CN(C)C[C@@H]1CN(c2ncccn2)C[C@H]1NC(=O)c1ccc2cc[nH]c2c1 | 1.6 | -8.0% | ? | 25.1µM*
CC(=O)N1CCN(c2cc(-c3noc([C@@H]4CCCN4Cc4ccc(CO)o4)n3)ccn2)CC1 | 12.0 | -3.5% | -9.9% | 28.2µM*
COc1ccc(-c2ccccc2C(=O)NCCCOC(C)C)nn1 | 9.3 | / | / | /
O=C(COc1ccccc1)N1CCC(N2CC3CC(C2)[C@H]2CCCC(=O)N2C3)CC1 (stereo not given in full) | 33.3 | 2.1% | 21.7% | 22.4µM*
COC(=O)COc1cccn2c(=O)c(-c3cc(C)n(-c4ccc(Cl)c(Cl)c4)n3)c(C)nc12 | 2.5 | 5.6% | 6.9% | 28.2µM*
Cc1ccc2c(c1)OC(c1ccc3c(c1)OCCO3)CC2=O (stereo not given) | / | / | / | i
CC1(C(=O)NCC2CC2)CCCc2cnc(Nc3ccccc3)nc21 (stereo not given) | -8.1 | -26.1%[87.6 µM] | ? | i
COc1cccc(-c2cc(C(=O)N(C)C)c3cnn(C)c3n2)c1 | 1.3 | / | / | /
CC1(C(=O)N2CCN(c3ccccn3)CC2)CCOCC1 | -15.3 | 3.4%[87.6 µM] | -17.3%[87.6 µM] | 112µM*
Cc1noc(-c2cccs2)c1C(=O)NC(C)c1cccc2ccccc12 (stereo not given) | -8.2 | 5.7% | -23.6% | 31.6µM*
Cc1cc(C)cc(NC(=O)c2cc3n(n2)CC(c2ccc(Cl)cc2)OC3)c1 (stereo not given) | -8.8 | -22.4% | ? | 25.1µM*
CN1CCC2(C1)CN(Cc1ccccc1)c1ccc(C(=O)NC3CCCCC3)cc12 (stereo not given) | -2.0 | -3.5%[87.6 µM] | 16.2%[87.6 µM] | ?
COc1ccc(-c2cc(C(=O)NC3CCOCC3)c3cnn(C)c3n2)cc1 | 32.2 | / | / | /
COc1ccc(CCNC(=O)CCc2nnc(-c3cccc(OC(C)C)c3)[nH]c2=O)cc1 | -7.5 | 1.8% | 12.4% | i
